This is an account of results in PubChem BioAssay.

A short description of test [1]: compounds binding Alexa647 anti-His antibody – biochemical, small-molecule microarray, 635 nm fluorescence, artefact control for SMM control protein annotation, primary screen (AID 1128).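 Note: score merges feature fluorescence with signal-to-noise for each printed compound spot.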 As to conditions: higher = more signal.
Test [2] relates to Human papillomavirus type 1a E7 protein (residues 1-88). As to the kind of experiment: HPV1a E7 small-molecule binders, primary screen, biochemical, small-molecule microarray, residues 1-88, 635 nm (AID 1129). The following applies: small-molecule microarray binding, fluorescence 635 nm; higher = more signal.
The target in test [3] is Focal adhesion kinase 1 (Homo sapiens) (UniProt Q05397). As to the kind of experiment: PTK2 protein binding on printed compound slides – biochemical, small-molecule microarray, 635/667 nm fluorescence, BSA, DTT, primary screen (AID 1130).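 Note: composite of spot emission at 667 nm and signal to noise over triplicate slides.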 The following applies: 635 nm fluorescence, higher = more signal.
Chain of Focal adhesion kinase 1 (Homo sapiens) (Q05397 whole entry, looked up): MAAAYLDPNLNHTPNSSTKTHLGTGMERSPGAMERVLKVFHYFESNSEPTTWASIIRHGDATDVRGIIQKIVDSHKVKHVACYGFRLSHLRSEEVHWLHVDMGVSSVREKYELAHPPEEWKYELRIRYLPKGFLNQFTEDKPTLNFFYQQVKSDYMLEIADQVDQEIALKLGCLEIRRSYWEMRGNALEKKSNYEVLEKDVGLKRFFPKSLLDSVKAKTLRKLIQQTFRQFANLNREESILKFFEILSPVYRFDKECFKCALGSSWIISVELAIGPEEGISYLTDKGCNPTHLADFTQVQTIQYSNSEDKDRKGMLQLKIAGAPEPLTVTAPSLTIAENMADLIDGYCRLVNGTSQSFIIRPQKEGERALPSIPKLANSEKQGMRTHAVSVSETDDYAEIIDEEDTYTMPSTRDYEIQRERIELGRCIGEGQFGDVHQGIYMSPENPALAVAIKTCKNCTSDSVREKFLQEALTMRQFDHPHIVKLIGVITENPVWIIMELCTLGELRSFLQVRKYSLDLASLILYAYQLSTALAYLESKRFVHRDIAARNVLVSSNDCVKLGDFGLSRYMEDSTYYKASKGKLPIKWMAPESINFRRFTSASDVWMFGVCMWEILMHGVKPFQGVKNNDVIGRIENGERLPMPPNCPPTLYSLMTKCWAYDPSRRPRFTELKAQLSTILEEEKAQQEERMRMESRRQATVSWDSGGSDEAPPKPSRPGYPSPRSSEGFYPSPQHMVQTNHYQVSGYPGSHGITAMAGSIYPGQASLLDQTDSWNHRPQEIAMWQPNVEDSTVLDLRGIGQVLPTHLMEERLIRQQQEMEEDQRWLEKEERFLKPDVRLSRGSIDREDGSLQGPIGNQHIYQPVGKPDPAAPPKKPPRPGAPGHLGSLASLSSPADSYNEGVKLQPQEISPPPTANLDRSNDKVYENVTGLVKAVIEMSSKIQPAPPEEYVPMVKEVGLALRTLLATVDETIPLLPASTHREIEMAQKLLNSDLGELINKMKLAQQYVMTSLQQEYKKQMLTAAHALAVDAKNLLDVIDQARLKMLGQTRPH
Test [4] deals with Fibrinogen (Alexa647-labelled). Description: Alexa647-fibrinogen binding to printed small molecules – biochemical, small-molecule microarray, 635/667 nm fluorescence, artefact control for SMM control-protein annotation, profiling panel (AID 1131).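 Note: z-score merges 667 nm fluorescence with per-spot signal-to-noise over triplicate slides.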 The following applies: fibrinogen-A647 binding fluorescence, higher = more signal.
Test [5] addresses Follistatin (Homo sapiens) (UniProt P19883). As to the kind of experiment: FST protein binding to printed compounds – biochemical, small-molecule microarray, 635/667 nm fluorescence, primary screen (AID 1132). As to conditions: 635 nm fluorescence, higher = more signal.
Test [6] addresses Fibroblast growth factor 2 (Homo sapiens) (UniProt P09038). As to the kind of experiment: basic fibroblast growth factor binding to printed compounds – biochemical, small-molecule microarray, 635/667 nm fluorescence, primary screen (AID 1133). The following applies: FGF2, fluorescence 635/667, higher = more signal.
A short description of test [7]: JC-1 mitochondrial potential readout, lung cancer cells – cell-based, A549, JC-1 fluorescence, basal, 24 h, 100 nL, profiling panel (AID 1138).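 Note: A549 lung adenocarcinoma cells under basal conditions with no added stimulus; test concentration not given here.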 The following applies: higher = more signal.
The subject of another test is Lefty1. Description: Lefty1 protein binding to printed compounds – biochemical, small-molecule microarray, 635/667 nm fluorescence, primary screen (AID 1139). The following applies: fluorescence 635/667, higher = more signal.
For test [8], the system named is wheat germ agglutinin (Triticum aestivum), Alexa647-labelled. As to the kind of experiment: Alexa647-WGA lectin binding to printed small molecules – biochemical, small-molecule microarray, 635/667 nm fluorescence, artefact control for SMM control-protein annotation, profiling panel (AID 1140).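 Note: score merges 667 nm feature emission with signal to noise over triplicate slides.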 As to conditions: WGA-A647 binding, 635 nm fluorescence, higher = more signal.

Test [9] deals with Luciferin 4-monooxygenase (Photinus pyralis) (UniProt P08659). As to the kind of experiment: inhibition of purified Photinus pyralis luciferase – biochemical, luminescence, purified enzyme, 2006 set, primary screen (AID 1141).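 Note: cell-free assay with purified firefly luciferase at 100 ng per well in PBS; test concentration not given here.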 As to conditions: purified firefly luciferase, SteadyGlo luminescence, 30 min; higher = more signal, called active from +8 up or from −8 down.
Chain of Luciferin 4-monooxygenase (Photinus pyralis) (P08659 whole entry, looked up): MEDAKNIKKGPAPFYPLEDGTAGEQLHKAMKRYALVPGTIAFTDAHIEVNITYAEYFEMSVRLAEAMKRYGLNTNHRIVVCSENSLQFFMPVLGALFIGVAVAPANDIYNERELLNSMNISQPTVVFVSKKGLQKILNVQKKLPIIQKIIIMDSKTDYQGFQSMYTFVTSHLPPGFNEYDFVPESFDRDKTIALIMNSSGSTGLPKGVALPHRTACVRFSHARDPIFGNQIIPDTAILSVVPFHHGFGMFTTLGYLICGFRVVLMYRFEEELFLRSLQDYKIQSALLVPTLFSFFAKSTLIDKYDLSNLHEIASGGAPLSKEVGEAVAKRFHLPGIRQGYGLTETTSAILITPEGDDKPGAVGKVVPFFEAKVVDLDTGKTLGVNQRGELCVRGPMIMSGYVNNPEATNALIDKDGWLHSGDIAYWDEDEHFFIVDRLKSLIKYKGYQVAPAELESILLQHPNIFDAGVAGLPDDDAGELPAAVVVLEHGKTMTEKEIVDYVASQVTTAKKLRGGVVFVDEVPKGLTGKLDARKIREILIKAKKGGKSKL
The test system of test [10] is Wnt5a (protein binding on small-molecule microarray). Description: small molecules binding Wnt5a protein – biophysical, small-molecule microarray, 635/667 nm fluorescence, primary screen (AID 1142).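 Note: fluorescence read at 667 nm with signal to noise per printed feature.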 As to conditions: 635 nm fluorescence, higher = more signal.
Test [11] is described as follows: ATP-based viability of Huh7 replicon cells – cell-based, CellTiter-Glo luminescence, basal, 48 h, cytotoxicity control for HCV replication inhibitor project, primary screen (AID 1143).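 Note: Huh7 hepatoma cells carrying a hepatitis C replication reporter with no stimulus; test concentration not given here.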 The following applies: higher = more signal, called active from +8 up or from −8 down. Background: In antiviral work, replicon cells carry a viral genome segment that copies itself.

A short description of test [12]: Pseudomonas biofilm growth suppression – PAO1 strain, BacTiter-Glo luminescence, LB-PBS, primary screen (AID 1144). As to conditions: P. aeruginosa PAO1 biofilm, 12 h, higher = more signal.
Test [13] is described as follows: basal CRE-LacZ reporter activity in PC12 – cell-based, unstimulated, primary screen (AID 1145). The following applies: no forskolin, luminescence, 4.5 h, higher = more signal, called active from +8 up or from −8 down.
Test [14] is described as follows: forskolin-driven CRE-LacZ activity in PC12 – cell-based, CRE-LacZ reporter, forskolin-stimulated, primary screen (AID 1146).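 Note: PC12 cells with 6xCRE LacZ reporter stimulated by forskolin 10 µM; beta-galactosidase reporter signal reflecting CREB driven transcription.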 The following applies: luminescence, 4.5 h, higher = more signal, called active from +8 up or from −8 down.
The target in test [15] is Streptavidin (Streptomyces avidinii) (UniProt P22629). Description: compounds binding control protein streptavidin – biophysical, small-molecule microarray, 635/667 nm fluorescence, artefact control for SMM compound annotation, primary screen (AID 1147).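 Note: signal reflects streptavidin binding to arrayed compounds as a control protein.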 As to conditions: higher = more signal.
Chain of Streptavidin (Streptomyces avidinii) (P22629 whole entry, looked up): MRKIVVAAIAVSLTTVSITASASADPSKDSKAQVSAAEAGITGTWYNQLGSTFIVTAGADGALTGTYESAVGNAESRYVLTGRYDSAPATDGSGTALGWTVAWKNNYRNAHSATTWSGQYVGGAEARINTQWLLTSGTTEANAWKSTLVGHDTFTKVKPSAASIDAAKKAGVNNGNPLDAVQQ
Test [16] can be described thus: probe aInhba binding on compound microarray – biochemical, small-molecule microarray, 635/667 nm fluorescence, primary screen (AID 1148).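 Note: score merges 667nm spot fluorescence with signal-to-noise for antibody binding to printed compounds.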 The following applies: higher = more signal.
Test [17] has as its target Torsin-1A (Homo sapiens) (UniProt O14656). As to the kind of experiment: TOR1A wild-type binding on microarray – cell lysate, small-molecule microarray, lysate, 635/667 nm, primary screen (AID 1149). The following applies: COS7 hTOR1A-WT lysate, 635 nm fluorescence, higher = more signal.
For test [18] the target is unchanged. Description: torsin A mutant lysate binding on microarrays – cell lysate, small-molecule microarray, COS7 lysate, 635/667 nm fluorescence, primary screen (AID 1150).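 Note: score pools 667 nm emission and signal to noise measuring lysate protein binding.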 The following applies: COS7 hTOR1A mutant lysate, 635 nm fluorescence, higher = more signal.
The subject of test [19] is Sonic hedgehog protein (Shh). As to the kind of experiment: Sonic hedgehog microarray binding compounds – biochemical, small-molecule microarray, 635/667 nm fluorescence, primary screen (AID 1151).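 Note: Shh protein binding to compounds spotted on small-molecule microarray slides; score combines spot fluorescence intensity with signal-to-noise across triplicate slides.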 As to conditions: 635 nm fluorescence, higher = more signal.

The source made the active and inactive calls. Unless noted, the rule behind the calls is not given here.

Chain of Torsin-1A (Homo sapiens) (O14656 whole entry, looked up): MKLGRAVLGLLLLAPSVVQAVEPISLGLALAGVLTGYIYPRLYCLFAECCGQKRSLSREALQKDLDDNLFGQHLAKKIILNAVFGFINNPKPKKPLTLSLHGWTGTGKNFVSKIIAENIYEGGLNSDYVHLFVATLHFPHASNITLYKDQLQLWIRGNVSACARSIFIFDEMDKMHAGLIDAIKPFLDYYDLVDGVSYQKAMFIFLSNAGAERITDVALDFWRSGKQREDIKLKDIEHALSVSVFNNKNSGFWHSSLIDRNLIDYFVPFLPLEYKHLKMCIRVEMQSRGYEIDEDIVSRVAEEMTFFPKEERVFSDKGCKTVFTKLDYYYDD
Chain of Follistatin (Homo sapiens) (P19883 whole entry, looked up): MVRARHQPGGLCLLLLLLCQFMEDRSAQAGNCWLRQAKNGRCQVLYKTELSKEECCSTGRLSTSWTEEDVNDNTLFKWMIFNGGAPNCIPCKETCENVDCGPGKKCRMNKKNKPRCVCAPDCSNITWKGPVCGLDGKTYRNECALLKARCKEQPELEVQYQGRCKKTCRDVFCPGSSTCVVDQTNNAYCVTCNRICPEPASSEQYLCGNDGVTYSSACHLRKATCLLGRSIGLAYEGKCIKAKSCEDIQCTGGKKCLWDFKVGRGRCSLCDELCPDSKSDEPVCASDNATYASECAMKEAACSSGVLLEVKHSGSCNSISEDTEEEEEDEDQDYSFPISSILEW
Chain of Fibroblast growth factor 2 (Homo sapiens) (P09038 whole entry, looked up): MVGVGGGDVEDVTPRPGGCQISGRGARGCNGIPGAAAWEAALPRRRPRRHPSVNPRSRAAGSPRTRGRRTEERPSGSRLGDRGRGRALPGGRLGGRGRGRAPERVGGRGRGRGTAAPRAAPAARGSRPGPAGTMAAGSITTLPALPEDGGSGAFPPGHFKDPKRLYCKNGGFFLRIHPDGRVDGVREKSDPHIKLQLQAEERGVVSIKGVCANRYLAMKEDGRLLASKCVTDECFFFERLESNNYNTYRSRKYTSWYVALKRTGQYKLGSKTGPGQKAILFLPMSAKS

In the case of `COc1ccc([Si](C)(C)[C@@H]2[C@@H](CCn3cc([C@H](O)c4ccccc4)nn3)O[C@]3(C(=O)N(Cc4ccc(N5CCC5=O)cc4)c4ccccc43)[C@H]2C)cc1`, the composite z-score is 0.174 in test [1]; -0.304 in test [2]; -0.0467 in test [3]; -0.926 in test [4]; 1.31 in test [5]; 0.749 in [6]. Moreover, the composite z-score was 1.05 with Lefty1; 0.118 in test [8]; 0.512 in test [10]; -0.105 in [15]; -0.184 in test [16]; 2.13 with Torsin-1A (Homo sapiens) [17]. In addition, the values for the composite z-score (in the test with Torsin-1A (Homo sapiens) [18]; in test [19]) were 0.269 and 2.02, respectively. The z-score was 1.87 in test [7]; -0.325 (inactive) in [9]; -2.65 (inactive) in [11]; -1.38 (inactive) in test [12]; 1.03 (inactive) in [13]; 0.355 (inactive) in test [14].

Turning to `Cc1ccc(S[C@]2(C(=O)O)CC(=O)N(Cc3ccccc3Cl)[C@@H]2c2ccc(CO)cc2I)cc1`, the composite z-score in test [1] is 0.12; in [2], 0.193; in test [3], 0.287; in test [4], -0.147; in test [5], 0.257; in test [6], 0.261. The composite z-score with Lefty1 was -1.23; in test [8] it was 0.435; in test [10] it was -0.3; in [15], -0.657; in test [16], -0.649; with Torsin-1A (Homo sapiens) [17], 0.294. Moreover, the composite z-score with Torsin-1A (Homo sapiens) [18] turned out to be 0.396; in test [19] it was 0.0254. Moreover, the z-score in [7] is -0.134; in [9] it was 0.341 (inactive); in [11], -2.09 (inactive); in [12] it was -0.309 (inactive); in test [13] it was 1.2 (inactive); in test [14], 3 (inactive).

As to `Cc1cc(C)c(C(O)C2C=CC3C(=O)N(c4ccccc4)C(=O)C3N2Nc2ccc(C(C)C)cc2)c(C)c1` (stereo not given), the composite z-score in test [1] came to 1.11; in test [2] it was 1.26; in [3], 1.22; in [4] it was 1.02; in [5] it was 0.811; in test [6] it was 0.375. The composite z-score in the test on Lefty1 is -0.138; in [8] it was 1.39; in test [10], 0.704; in test [15] it was 1.71; in test [16] it was 0.375; with Torsin-1A (Homo sapiens) [17] it was 0.385. Also, the figures for the composite z-score (with Torsin-1A (Homo sapiens) [18]; in test [19]) were 0.333 and -0.297, respectively. For the same compound, the z-score in test [7] was 0.178; in test [9] it was -0.197 (inactive); in test [11], 0.366 (inactive); in test [12] it was -0.342 (inactive); in [13] it was 0.629 (inactive); in [14], 1.07 (inactive).

As to `COc1ccc(CCN2C(=O)[C@@]3(Cc4ccccc42)c2ccccc2C(=O)N(Cc2ccccc2OC)[C@H]3c2ccc(CO)cc2)cc1`, the composite z-score in [1] was -0.983; in test [2], -1.04; in [3], -0.149; in [4], -1.45; in test [5], -1.19; in [6], -0.832. The composite z-score is -1.55 in the test with Lefty1; -0.176 in test [8]; -0.166 in test [10]; -0.491 in test [15]; -0.126 in test [16]; -0.194 in the test with Torsin-1A (Homo sapiens) [17]. Besides, the figures for the composite z-score (with Torsin-1A (Homo sapiens) [18]; in test [19]) were -0.933 and -0.384, respectively. Further, the z-score was 0.132 in test [7]; -0.377 (inactive) in test [9]; -4.54 (inactive) in test [11]; 0.0431 (inactive) in test [12]; 0.649 (inactive) in test [13]; -0.341 (inactive) in test [14].

For the compound `CN(C)CCCNC(=O)[C@@]1(c2ccc([N+](=O)[O-])cc2)CC(=O)N(CC23CC4CC(CC(C4)C2)C3)[C@@H]1c1ccc(CO)cc1I`, the composite z-score was 1.46 in test [1]; 1.21 in [2]; -0.0381 in test [3]; 0.846 in test [4]; 1.35 in [5]; 1.34 in test [6]. Besides, the composite z-score in the test on Lefty1 came out at 1.5; in [8], 0.674; in [10], 0.607; in [15], 0.164; in test [16] it was 0.206; with Torsin-1A (Homo sapiens) [17], 0.835. The values for the composite z-score (in the test with Torsin-1A (Homo sapiens) [18]; in test [19]) were 0.996 and 1.96, respectively. Further, the z-score in test [7] is -2.32; in test [9], -1.46 (inactive); in test [11], -5.93 (inactive); in test [12], -0.263 (inactive); in [13] it was 0.468 (inactive); in test [14] it was 0.372 (inactive).
